Screening results deposited in PubChem by several laboratories.
An excerpt weighted towards active compounds, which were near 13% of everything screened.
Lmaj promast = Leishmania major promastigote growth inhibition, primary screen; Leishmania major promastigotes, resazurin fluorescence viability; inhibition, % at 10 µM; actives 9% (n = 200,000); AID 1063, 2008; in the data active = inhibition above about 50%;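 also: promastigotes grown with compound for 44 hours at 28 °C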
WT yeast gro inh = growth inhibition of WT strain, primary screen, mitochondrial fusion inhibitor project, WT and mutant strains, chemical genetic; mitochondrial fusion phenotypic screen; inhibition, % at 10 µM; actives 2.1% (n = 190,000); in the data active = inhibition above about 58%; tested in S. cerevisiae
CHOP inh = inhibitors of CHOP promoter induction, primary screen, cell-based, unfolded protein response, luciferase reporter. inhibition, % at 10 µM. actives 3.8% (n = 220,000). CHO-K1 CHOP-promoter luciferase, tunicamycin-induced, 15-18 h;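 active = compounds that reduced the stress-induced luciferase reporter signal by more than about 70% of percent inhibition, limit read from the data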;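 also: 0% = tunicamycin plus vehicle and 100% = wells without tunicamycin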
RAM network inh = inhibitors of the yeast RAM network, primary screen, dse1pr::URA3 reporter, 5-FOA selection. S. cerevisiae dse1pr::URA3 reporter, 5-FOA growth OD615, 2 d; analog-sensitive cbk1-as2 kinase mutant strain. inhibition, % at 50 µM. actives 1.8% (n = 190,000). AID 868, 2007;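 active = inhibition above a set limit, 3 SD over mean compound inhibition, cut at about 8.4% in these data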;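 also: 0% = DMSO-only wells with no growth and 100% = 10 µM 1-NA-PP1 full growth; inhibition rescues growth on 5-FOA so higher OD means more RAM inhibition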
The depositor's hits bear a star; nt = no result shown.

SMILES	Lmaj promast	WT yeast gro inh	CHOP inh	RAM network inh
CCC(c1nnnn1CCc1ccccc1)N1CCN(c2ccc(OC)cc2)CC1 (stereo not given)	96*	18	18	2
O=C(CS(=O)(=O)c1ccc2ccccc2c1)N1CCCCCC1	2	-2	-17	-1
COc1ccc(CNC(=O)/C(C#N)=C2\N=C(NC(=O)c3cccs3)c3ccccc32)cc1	0	5	60	5
O=S(=O)(c1ccccc1)c1cnn(-c2ccccc2)c1-c1ccc(F)cc1	50*	7	35	2
COC(=O)c1ccc(Oc2c(Cl)cccc2[N+](=O)[O-])cc1	45	3	41	4
S=C(S)N1CCCC1	nt	nt	-6	nt
CCN(C(=O)CC(C)C)c1nnc(Cn2nnc3ccccc32)s1	13	-15	13	1
CCOC(=O)Cc1cc(OC)c(OC)cc1Cc1cc(OC)c(OC)cc1CC(=O)OCC	0	-20	-5	0
O=C(NCCCN1CCOCC1)c1ccccc1-c1ccccc1	3	74*	-6	1
CCC(C(=O)OCC(=O)Nc1ccc(Cl)c(S(=O)(=O)N(C)C)c1)c1ccccc1 (stereo not given)	62*	18	66	10*
Cc1ccc(CSCCNC(=O)c2ccccc2)cc1	8	-9	-7	0
CCN1C(=O)C(O)(CC(=O)c2c(C)coc2C)c2ccccc21 (stereo not given)	-10	-4	13	3
COc1cc(C(=O)Nc2ccc(N3CCOCC3)cc2)ccc1OCc1c(C)noc1C	-2	-12	1	3
COC(=O)c1ccc(C(=O)Nc2ccc(C(C)C)cc2N)cc1	-1	-9	-2	2
CC1Cc2ccccc2N1C(=O)Cn1nnc(-c2ccccc2NC(=O)C2CCC2)n1 (stereo not given)	2	3	6	3
COc1ccc(C2=NN(C(=O)c3cccs3)C(c3ccccc3OC)C2)cc1OC (stereo not given)	27	67*	2	2
CC1=NN(C(N)=S)C(=O)C1N=Nc1ccc(C)cc1C (stereo not given)	60*	70*	35	1
CC(C)n1nc(C(=O)Oc2cccc(Cl)c2Cl)c2ccccc2c1=O	-3	7	42	2
O=C(c1ccccc1Br)N1CCC(c2nc3ccccc3s2)CC1	3	11	20	1
COc1cccc(CN(C(=O)Cn2nnc(-c3ccccc3F)n2)C(C(=O)NC(C)(C)C)c2ccncc2)c1 (stereo not given)	6	-6	23	1
COc1ccccc1C(=O)N/C(=C\c1ccc(Br)cc1)C(=O)NCC(=O)O	57*	-9	-6	2
Fc1ccc(CNC(=S)Nc2cccc(Cl)c2)cc1	8	60*	6	1
O=C(Nc1nnc(-c2ccco2)o1)c1ccc2ccccc2c1	69*	52	9	2
COc1ccc(OC)c(/C=N/NC(=O)CCN2CCN(C(c3ccccc3)c3ccccc3)CC2)c1	16	20	63	1
Cc1csc(NC(=O)c2cc3c(C)nn(Cc4ccccc4Cl)c3s2)n1	96*	33	28	2
SMILES	Lmaj promast	WT yeast gro inh	CHOP inh	RAM network inh
CC(C)CCn1nnnc1C(c1ccc(F)cc1)N1CCN(C(=O)c2ccco2)CC1 (stereo not given)	55*	11	-24	2
O=C(Nc1ccc(-c2nc3ccccc3[nH]2)cc1)c1c(F)c(F)c(F)c(F)c1F	-3	6	-19	5
CC(C)C(=O)N1CCN(c2ccc(NC(=O)c3ccc([N+](=O)[O-])o3)cc2)CC1	99*	17	-20	0
COc1ccc(-c2[nH]ncc2CN(Cc2nccn2C)C(C)C)c(F)c1	1	-8	22	0
CCOc1ccc(NC(=O)C2CSC(c3ccncc3)=N2)cc1 (stereo not given)	-6	6	7	0
CCN(c1ccccc1)S(=O)(=O)c1ccc(OCc2c(C)noc2C)cc1	1	3	9	10*
O=C(O)c1ccc(N2CCCCS2(=O)=O)cc1	-7	-9	16	2
CCOC(=O)C1=C(C)OC(N)=C(C(=O)OCC)C1c1cccnc1 (stereo not given)	84*	12	4	0
O=C(C1CCCCC1)N(Cc1nc2sc3c(c2c(=O)[nH]1)CCCC3)Cc1cccs1	2	59*	38	5
Cc1cccc(NC(=S)N(CCCN2CCCC2)Cc2cccn2Cc2ccc(Cl)cc2)c1	98*	78*	-37	4
CCOC(=O)c1nnc(-c2ccccc2)nc1N1CC(C)OC(C)C1 (stereo not given)	2	-13	-15	1
O=C(Nc1ccc2c(c1)OCO2)C1Cc2ccccc2CN1S(=O)(=O)c1cccs1 (stereo not given)	99*	9	-36	3
COc1ccc(NC(=S)Nc2cc(S(=O)(=O)N3CCCCC3)ccc2OC)cc1	91*	4	0	2
C=CCOc1ccc(/C=N/N2C(=O)C(CC(=O)Nc3ccc(F)cc3F)SC2=NC)cc1 (stereo not given)	2	6	70*	3
COc1cc(OC)c(NC(=O)C(=O)CC(=O)c2ccc(C)cc2C)cc1Cl	100*	-3	49	2
C=CCNc1nc(Nc2ccc([N+](=O)[O-])cc2)nc(OC)n1	42	0	12	4
COc1ccc(-c2csc(NC(=O)c3ccc(OCC(=O)N4CCOCC4)c(OC)c3)n2)cc1OC	71*	-13	13	4
O=C(Nc1ccc(F)cc1)c1nc[nH]c1C(=O)Nc1ccc([N+](=O)[O-])cc1	92*	11	-39	0
c1ccc(-c2ccccc2OCCCCN2CCCCC2)cc1	95*	4	4	1
Cc1cccc(N2CCN(C(=O)Cn3ccc4ccccc4c3=O)CC2)c1C	91*	-12	57	0
Cc1cccc(C(C)C)c1NC(=O)C1CN(S(=O)(=O)c2ccccc2)CCN1S(=O)(=O)c1ccccc1 (stereo not given)	5	-5	22	2
Cc1cc(C)c2ccc(N)nc2c1O	99*	5	nt	1
COc1cc(/C=N/NC(=O)C23CC4CC(CC(C4)C2)C3)cc(Br)c1O	-4	-2	-10	1
CC1CCc2nc(NC(=O)CN3CCN(c4ccccc4)CC3)sc2C1 (stereo not given)	-4	50	36	0
O=c1[nH]c(CN2CCN(c3ccccc3)CC2)nc2scc(-c3ccccc3)c12	67*	33	28	0
SMILES	Lmaj promast	WT yeast gro inh	CHOP inh	RAM network inh
CN(C)C(=S)SCC(=O)Nc1ccc(Cl)cc1Cl	22	-10	31	5
Cn1c(SCc2c(Cl)cccc2Cl)nc(C(F)(F)F)cc1=O	0	-2	82*	5
O=C(Nc1ccc(F)cc1)NC1(C(=O)NCc2cccs2)CCCCC1	87*	5	-15	2
COc1ccc(C[C@H]2CN3C(=NC[C@@H]3C(C)C)N2CCNC(=O)CCC2CCCCC2)cc1	34	0	16	0
Nc1nc(NCc2ccccc2)nc(-c2ccccc2)n1	4	21	17	1
c1cnc2nc(-c3ccc4c(c3)OCO4)cn2c1	-1	24	3	1
CN(C)c1ccc(C(CN)c2c[nH]c3ccccc23)cc1 (stereo not given)	13	16	-9	3
CC(C)CC1(C)N=C(c2ccccc2)C(=S)N1 (stereo not given)	-2	-9	2	1
